Source: PubChem (National Center for Advancing Translational Sciences (NCATS))
Only some compounds are listed: those with a hit (about 19% of all), similar ones and a draw of the others.
IL-1B inflam inh – blocks inflammasome-driven IL-1 beta release; THP-1 LPS/ATP IL-1B secretion, AlphaLISA, 16 h; hits give low values; hit rate 4.7% among 360,000; activity change, % at 57.5 µM; in the data active means activity change below about -50%; inconclusive means mostly about -30% to -49%
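Secreted IL-1B measured by AlphaLISA bead assay after 16 h compound exposure of THP-1 cells; compounds (final up to 57.5 uM) added 1 h before LPS (250 ng/mL) and ATP (1.25 mM) stimulation; lower signal means less secretion.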
DT40 TDP1 no CPT – qHTS for Inhibitors of human tyrosyl-DNA phosphodiesterase 1 (TDP1): qHTS in cells in absence of CPT; Potency, µM (highest dose often 46.2 µM), most hits filed as inhibitors; hit rate 15% among 420,000; DT40 Tdp1-/- hTDP1 cells, no CPT, ATP luminescence, 48 h; AID 686978, 2013; further: nearly all actives have a fitted effect of over 55% in size
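Growth of hTDP1-complemented DT40 Tdp1-knockout cells is measured by ATP luminescence after at least 48 hr compound exposure at 37 °C, with DMSO substituting for the 20 nM CPT used in the parallel screen.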
uPA generation – blocks generation of uPA at the cell surface | cell surface uPA generation assay, qHTS | Potency, µM (titrated, usually from 38.3 µM), hits mostly inhibitors | hit rate 0.31% among 330,000 | AID 540303; active means well fitted inhibition curve with a large enough effect; inconclusive means small, poorly fitted or top-dose-only effect; inactive means no such curve, though single readings can be large or run the other way; tested in mouse RAW 264.7 cells; further: nearly all actives have a fitted effect of over 55% in size
DT40 TDP1 CPT – DT40-hTDP1 cell growth loss with CPT; AID 686979; Potency, µM (series often up to 46.2 µM), actives largely listed as inhibitors; chicken DT40 Tdp1-/-;hTDP1 cells + 20 nM CPT, ATP luminescence, 48 h; hit rate 12% among 420,000; further: nearly all actives have a fitted effect of over 55% in size
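Cell growth measured by CellTiter-Glo luminescence after a minimum 48 h, 37 C compound exposure with 20 nM CPT in Tdp1-knockout DT40 cells stably expressing hTDP1, seeded 400/well; qHTS titration format.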
HT1080 IDH1KD tx – toxicity to HT-1080 IDH1 knockdown cells (counter line) | hit rate 2% among 360,000 | Potency, µM (series often up to 46.1 µM), hits mostly cytotoxic | HT-1080 IDH1 knockdown viability, ATP luminescence, 48 h
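% activity derives from luminescence (CellTiter-Glo), normalised to DMSO and no-cell wells. HT-1080-IDH1KD cells, 750/well, had 48 h compound exposure at 37 °C.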
HT1080-NT tox – kills 2HG-producing HT-1080-NT fibrosarcoma cells | HT-1080-NT fibrosarcoma viability, CellTiter-Glo ATP luminescence, 48 h | Potency, µM (highest dose often 46.1 µM), usual class: cytotoxic | hit rate 1.6% among 360,000;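 further: NT is the 2HG producing partner of a matched IDH1 knockdown line; nearly all actives have a fitted effect of over 55% in size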
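A 48-hour cytotoxicity screen used HT-1080-NT cells plated 2 hours before compound delivery. ATP-based CellTiter-Glo luminescence measured viability, normalized to DMSO and no-cell controls.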
Each line names hits and unclear results; the compound was inactive in the other large screens; ! = a repeat was not active. Unless noted, the call rests on the fitted dose curve; in most records, active means well fitted curve in the direction sought with a large enough effect; inconclusive means small, poorly fitted or top-dose-only effect, or another doubt; inactive means no such curve, though single readings can be large; an effect the other way counts as inactive or inconclusive.

COc1ccccc1/C=C/C=N/n1c(C)nnc1C	none
COc1ccccc1OCC(O)CNCc1ccc2c(c1)OCO2 (stereo not drawn)	DT40 TDP1 no CPT inconclusive
Cc1nc(CS(=O)c2ccc(Cl)cc2)cc(NCc2ccc(Cl)cc2Cl)n1 (stereo not drawn)	IL-1B inflam inh -77, DT40 TDP1 no CPT 21µM, DT40 TDP1 CPT 15µM, HT1080 IDH1KD tx inconclusive, HT1080-NT tox inconclusive
Cn1c(/C(C#N)=N/O)nc2ccccc21	none
CCOc1ccc(OCC)c(NC(=O)CN(C)S(=O)(=O)c2ccc3nc(C)sc3c2)c1	IL-1B inflam inh -50.4, DT40 TDP1 no CPT inconclusive, DT40 TDP1 CPT inconclusive
COc1ccc(C2CC(c3ccccc3)n3nc(NC(=O)c4cccs4)nc3N2)cc1 (stereo not drawn)	IL-1B inflam inh -72, DT40 TDP1 no CPT inconclusive
O=C(Cc1cccs1)N1CCN=C1SCc1ccc(Br)cc1	IL-1B inflam inh -102, DT40 TDP1 no CPT inconclusive, DT40 TDP1 CPT inconclusive
CN1CCN(C(c2cccc(C(F)(F)F)c2)c2nnnn2Cc2ccccc2)CC1 (stereo not drawn)	IL-1B inflam inh -54, DT40 TDP1 no CPT inconclusive, HT1080 IDH1KD tx inconclusive, HT1080-NT tox inconclusive
COc1cc([N+](=O)[O-])ccc1NC(=S)NNC(=O)CCC(=O)Nc1ccccc1Cl	none
CCOC(=O)c1sc(NC(=S)NC(=O)c2ccccc2Cl)c(C(=O)OCC)c1C	DT40 TDP1 no CPT 26µM, DT40 TDP1 CPT inconclusive
COc1ccccc1C1CC(c2ccc(Cl)cc2)Nc2ncnn21 (stereo not drawn)	DT40 TDP1 no CPT 21µM, DT40 TDP1 CPT 15µM
COc1cccc(N2CCN(C(=O)c3ccc(OC)c(S(=O)(=O)NC4CC4)c3)CC2)c1	DT40 TDP1 no CPT 16µM, DT40 TDP1 CPT inconclusive (no result: uPA generation)
C=CCN1C2=NCCCN2c2ccccc21	none
O=C1ON(Cc2ccccc2)C(c2ccccc2)N1c1ccccc1 (stereo not drawn)	none
COCCNC(=O)C(=O)NCC(c1cccnc1)N1CCN(c2ccccc2F)CC1 (stereo not drawn)	none (no result: IL-1B inflam inh, uPA generation, HT1080 IDH1KD tx, HT1080-NT tox)
CN(C)S(=O)(=O)c1ccc(C(=O)NCCC(=O)N2CCCC2)cc1	none (no result: uPA generation)
COc1cc(OC)c(OC)cc1/C=C/c1cc(C(F)(F)F)[nH]c(=O)n1	none
CC1CCN(CC(=O)Nc2ccc(S(=O)(=O)N3C(C)CCCC3C)cc2)CC1 (stereo not drawn)	DT40 TDP1 no CPT 15µM, DT40 TDP1 CPT inconclusive
CN(Cc1ccccc1)c1ccc(C(CC(N)=O)NC(=O)Cc2ccc(Br)cc2)cc1[N+](=O)[O-] (stereo not drawn)	DT40 TDP1 no CPT inconclusive, uPA generation inconclusive, DT40 TDP1 CPT inconclusive
COc1ccc(-c2ccc(CN3C(C)C(=O)N(Cc4cn(CCC5OCCCO5)nn4)CCS3(=O)=O)cc2)cc1 (stereo not drawn)	DT40 TDP1 no CPT 18µM, DT40 TDP1 CPT 16µM (no result: uPA generation)
O=c1c2sc3nc(N4CCOCC4)c4c(c3c2nnn1Cc1ccccc1)CCCC4	DT40 TDP1 no CPT inconclusive, DT40 TDP1 CPT 8.2µM
CN1CCc2c(sc(NC(=O)c3cc(Cl)sc3Cl)c2C(N)=O)C1	IL-1B inflam inh -90.7, DT40 TDP1 no CPT 20.6µM, DT40 TDP1 CPT inconclusive, HT1080 IDH1KD tx inconclusive, HT1080-NT tox inconclusive
CCc1nnc(NC(=O)COC(=O)c2cc(OC)cc(OC)c2)s1	none
CCOC(=O)C1CCCN(C(=O)c2ccc(-c3ccccc3)cc2)CC1 (stereo not drawn)	DT40 TDP1 no CPT inconclusive, DT40 TDP1 CPT 16µM (no result: uPA generation)
COc1ccc(-n2cnc3c(sc4nc(N5CCOCC5)c5c(c43)CCCC5)c2=O)cc1	DT40 TDP1 no CPT 23µM, DT40 TDP1 CPT 18µM
Cc1ccccc1-c1cc2nc(Oc3cccc4ccccc34)n(C)c(=O)c2s1	none (no result: uPA generation)
CCOC(=O)c1c(-c2ccccc2)csc1NC(=O)c1cc2ccccc2oc1=O	DT40 TDP1 no CPT 16µM, DT40 TDP1 CPT inconclusive
CCN(Cc1ccccc1)S(=O)(=O)c1ccc(OC)cc1	DT40 TDP1 no CPT 16µM, DT40 TDP1 CPT inconclusive
O=C(Nc1nnc(-c2ccccc2Cl)o1)c1ccco1	DT40 TDP1 no CPT inconclusive, DT40 TDP1 CPT inconclusive, HT1080 IDH1KD tx inconclusive, HT1080-NT tox 8.9µM (no result: uPA generation)
CN(Cc1cccnc1)Cc1cn(C)nc1-c1cccc(Cl)c1	DT40 TDP1 no CPT 16µM!, DT40 TDP1 CPT inconclusive
COc1cc(/C=C/C(=O)OCC(=O)NCc2ccco2)ccc1O	DT40 TDP1 no CPT 16.4µM, DT40 TDP1 CPT 20.6µM
COc1ccc(-n2ncc3c2CC(C)(C)CC3NC(=O)CN2CCOC2=O)cc1 (stereo not drawn)	DT40 TDP1 no CPT inconclusive, uPA generation inconclusive, HT1080-NT tox inconclusive
O=C(NC1CC1)c1cccc2c1C(=O)c1ccc(N3CCC(Cc4ccccc4)CC3)cc1S2(=O)=O	DT40 TDP1 no CPT 13µM, uPA generation inconclusive, DT40 TDP1 CPT 23µM
COc1ccc2[nH]c(=O)c(CN(c3ccccc3OC)S(=O)(=O)c3ccccc3)cc2c1	DT40 TDP1 no CPT 14.6µM, DT40 TDP1 CPT 16.4µM
O=C(CSc1ccc(-c2cccnc2)nn1)Nc1ccccc1C(F)(F)F	none
CCOc1ccc(NS(=O)(=O)c2ccc3[nH]c4c(c3c2)CCCCC4)cc1	DT40 TDP1 no CPT 18µM, DT40 TDP1 CPT 23µM (no result: IL-1B inflam inh, uPA generation, HT1080 IDH1KD tx, HT1080-NT tox)
N#C/C(=C\c1cccc(Oc2ccccc2)c1)C(=O)N1CCOCC1	IL-1B inflam inh -100, DT40 TDP1 no CPT inconclusive, DT40 TDP1 CPT inconclusive, HT1080 IDH1KD tx inconclusive, HT1080-NT tox inconclusive
CCOC(=O)C1=CCC(c2cc3ccccc3[nH]2)NC1 (stereo not drawn)	IL-1B inflam inh inconclusive, DT40 TDP1 no CPT inconclusive, DT40 TDP1 CPT inconclusive (no result: uPA generation)
CCOC(=O)COc1ccc(F)cc1C(=O)c1ccn2nc(-c3ccc(Cl)cc3)cc2n1	none (no result: IL-1B inflam inh, uPA generation, HT1080 IDH1KD tx, HT1080-NT tox)
N#Cc1c(N)nc(Sc2ccc(Cl)cc2)c(C#N)c1-c1ccccc1Cl	IL-1B inflam inh -96.2, DT40 TDP1 no CPT 14.6µM, DT40 TDP1 CPT 16.4µM, HT1080 IDH1KD tx inconclusive, HT1080-NT tox inconclusive
